Structures are written as SMILES. The whole screen tested about 360,000 compounds, of which about 9,100 (2.5%) were called active. Inconclusive results (about 4%) are left out. Shown is part of a subset that was picked to be rich in actives. A number with no mark means an inactive call. Cut-off read from the data, not from the text of the source: active = max response below about -50%; inconclusive = no clear call, values can overlap the other calls; inactive = above that.
% is set by controls: 0 for no effect and ±100 for the full control effect.

The assay deals with D(3) dopamine receptor (Homo sapiens) (UniProt P35462). The assay can be described thus: qHTS of D3 Dopamine Receptor Antagonist: qHTS. As to conditions: D3R cells, DiscoveRx beta-arrestin luminescence, antagonist mode; active compounds read low. In short, it runs like this: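 Cells expressing the human receptor were seeded at 1500 cells/well, incubated overnight at 37 degrees C in 5% CO2, then exposed to library compounds with dopamine controls for 90 minutes at 37 degrees C before luminescent detection.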
D(3) dopamine receptor (Homo sapiens), sequence (P35462 whole entry, looked up): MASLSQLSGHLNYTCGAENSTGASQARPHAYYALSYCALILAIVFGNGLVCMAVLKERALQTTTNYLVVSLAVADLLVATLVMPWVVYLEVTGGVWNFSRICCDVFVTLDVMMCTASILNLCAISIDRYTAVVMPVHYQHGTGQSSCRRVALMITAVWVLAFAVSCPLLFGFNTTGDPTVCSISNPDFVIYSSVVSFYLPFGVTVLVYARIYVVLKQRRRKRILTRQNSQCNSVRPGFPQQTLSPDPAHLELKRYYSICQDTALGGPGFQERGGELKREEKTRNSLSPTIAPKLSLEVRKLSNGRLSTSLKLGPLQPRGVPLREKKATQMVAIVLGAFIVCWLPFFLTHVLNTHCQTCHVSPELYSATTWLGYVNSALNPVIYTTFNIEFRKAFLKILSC
Background: qHTS replaces the single test concentration by a dilution series.
`CN(CC(=O)NC1CCCCC1)S(=O)(=O)c1ccc(Br)s1`: the max response, negative = inhibition was -7.06%.

Take `CCCCCCNC(=O)O[C@H]1CN(C(=O)OC(C)C)N(C(=O)OC(C)C)[C@@H]2CN(S(=O)(=O)c3ccc(C)cc3)C[C@]12O`: the max response, negative = inhibition was 1.36%.

For `CCOc1ccccc1-c1nc(CN2CCC(C(=O)N3CCOCC3)CC2)c(C)o1`, the max response, negative = inhibition was -15.7%.

For `O=C(Nc1ccccc1)Oc1cccc2cccnc12`, the max response, negative = inhibition was -27.7%.

For `Cc1ccc(-c2nc3ccc(Br)cn3c2Cc2ccccc2C(F)(F)F)cc1`, the max response, negative = inhibition is -15%.

`Cc1ccsc1/C=N/n1c(=S)[nH]nc(C)c1=O`: the max response, negative = inhibition was -20.9%.

On to `O=C(OCc1cn([C@H]2C[C@H](c3ccccc3)N(C(=O)c3cccs3)C[C@@H]2O)nn1)c1ccccc1`, for which the max response, negative = inhibition is -25.2%.

For the compound `CCc1ccccc1NC(=O)CN1CCN(C(=O)c2cc(C3CC3)nn2-c2ccccc2)CC1`, the max response, negative = inhibition was 13.7%.

In the case of `CCOC(=O)N1CCN(Cc2nc(Cc3cccc(C(F)(F)F)c3)no2)CC1`, the max response, negative = inhibition was -50.2% (active).

With `CCN1CCN(CCCCOc2ccccc2F)CC1`, the max response, negative = inhibition was -71.5% (active).

In the case of `Cc1ccc(-c2ccc(CN3C(C(C)C)C(=O)N(Cc4cn(CCC5OCCO5)nn4)CCS3(=O)=O)cc2)cc1` (stereo unspecified), the max response, negative = inhibition is 5.58%.

On to `CCOc1ccc(CCN2C(=S)N([C@@H](CC(C)C)CN3CCC[C@@H]3CN3C(=S)NC[C@@H]3Cc3ccc(O)cc3)C[C@@H]2Cc2ccc(O)cc2)cc1`, for which the max response, negative = inhibition was 1.51%.

Turning to `O=C(COC(=O)c1ccc(S(=O)(=O)N2CCCCCC2)cc1)Nc1ccccc1C(F)(F)F`, the max response, negative = inhibition is -1.68%.

With `COC(=O)C[C@@H]1C=C[C@@H](NC(=O)c2ccc3c(c2)OCO3)[C@@H](CO)O1`, the max response, negative = inhibition was -7.72%.

On to `COc1ccc(C(=O)N2CCCCC2c2cc(C(=O)Nc3ccc(F)c(Cl)c3)no2)cc1` (stereo unspecified), for which the max response, negative = inhibition is -6.17%.

For the compound `CCOC(=O)c1c(S(=O)(=O)NCC(=O)Nc2ccc(C)cc2)c(C)n(C)c1C`, the max response, negative = inhibition is -0.327%.

Consider `CC(=O)Nc1cccc(-c2cc(NC(C)=O)c3ncc(-c4ccccc4)n3c2)c1`, for which the max response, negative = inhibition was 10.2%.

For `CCCNC(=O)C1(C)CCN1C(=O)Cc1ccc(-c2ccccc2)cc1` (stereo unspecified), the max response, negative = inhibition is -20.6%.

For the compound `O=C1C(Sc2cccc(F)c2)=C[C@@]2(O)CC[C@@H](O)[C@]1(Sc1cccc(F)c1)[C@H]2O`, the max response, negative = inhibition is 4.49%.

Consider `O=C(OCc1ccccc1)N1CCC2CC1c1ccc(-c3ccc4c(c3)OCO4)cc12` (stereo unspecified), for which the max response, negative = inhibition was -78.9% (active).

In the case of `S=C(NN=C1CCN(Cc2ccccc2)CC1)NC1CCCCC1`, the max response, negative = inhibition was -1.61%.

As to `Cc1cc([N+](=O)[O-])c(NC2CCCCC2)c([N+](=O)[O-])c1`, the max response, negative = inhibition was -7.91%.

As to `COc1cccc(NC(=O)C2(C)CCN2C(=O)CCC2CCCC2)c1` (stereo unspecified), the max response, negative = inhibition was 1.34%.

Take `O=C(CO/N=C/c1ccccc1OC(F)F)NC1CCCC1`: the max response, negative = inhibition is 8.59%.

Consider `O=C(NCCN1CCOCC1)C1CCN(S(=O)(=O)c2ccccc2)CC1`, for which the max response, negative = inhibition is 31.8%.

Consider `O=C(NCC1CCN(Cc2ccccc2Cl)CC1)Nc1cccc(Cl)c1`, for which the max response, negative = inhibition was -29.8%.

Turning to `COc1ccc(CCNC(=O)c2cc3sccc3n2C)cc1OC`, the max response, negative = inhibition was -72% (active).

Regarding `CC(=NNC(=S)N1CCCCCC1)c1ccccn1`, the max response, negative = inhibition was 18.7%.

Turning to `CCOC(=O)C1CCCN(C(=O)c2ccc(C)c(F)c2)CC1` (stereo unspecified), the max response, negative = inhibition is -26.1%.

Take `O=C(CN1CCN(C(=O)c2ccco2)CC1)Nc1ccc2c(c1)OCO2`: the max response, negative = inhibition was -5.37%.

Turning to `CCc1nc2c(OCCOc3ccc(F)cc3)cccn2c1N(C)C(=O)c1ccccc1F`, the max response, negative = inhibition was 9.16%.

With `CC1(C(=O)NCc2ccccc2)CN(S(C)(=O)=O)CC(=O)N1CC(F)(F)F` (stereo unspecified), the max response, negative = inhibition was 17.5%.

With `COc1ccc(NC(=O)CSc2nc(C)cs2)cc1`, the max response, negative = inhibition is 5.34%.

As to `CCOc1ccccc1OCC(=O)Nc1ccccc1C(=O)NC1CC1`, the max response, negative = inhibition was 2%.

`O=C(Nc1cccc(S(=O)(=O)NC2=NCCC2)c1)c1ccc(F)cc1F`: the max response, negative = inhibition is 5.01%.

With `COc1ccc(Nc2oc(-c3ccccc3Cl)nc2C#N)cc1`, the max response, negative = inhibition was -54.1% (active).

`O=C1Cc2ccccc2Sc2ccc(Cl)cc21`: the max response, negative = inhibition is -51% (active).

Turning to `Cc1ccccc1-c1n[nH]c(=S)n1/N=C/c1ccc(-c2ccccc2Br)o1`, the max response, negative = inhibition was -16.9%.

`FC(F)(F)c1nc(-c2ccccc2)ncc1-c1nnnn1-c1ccccc1`: the max response, negative = inhibition is 16.8%.

Turning to `Cc1ccc(S(=O)(=O)N2C[C@H]3n4c(=O)ccc(=O)n4C[C@H](OC(=O)NC4CCCC4)[C@@]3(O)C2)cc1`, the max response, negative = inhibition was 10.7%.

For the compound `Cc1cc(C)n2c(Nc3c(C)cccc3C)c(CCc3ccccc3)nc2n1`, the max response, negative = inhibition was 18.8%.

For `Cc1cc(C)nc(N(C#N)CC(=O)Nc2ccccc2)n1`, the max response, negative = inhibition was -15.5%.

For `O=C(Cc1csc(Nc2nc(=S)[nH]c3ccccc23)n1)NCCCN1CCN(c2cccc(Cl)c2)CC1`, the max response, negative = inhibition is -83.7% (active).

In the case of `COc1ccc2[nH]cc(/C=C(/C#N)S(=O)(=O)c3ccccc3)c2c1`, the max response, negative = inhibition was -50.9% (active).

On to `CCc1cccc(CC)c1N1C(=O)CC(Sc2ccccc2N)C1=O` (stereo unspecified), for which the max response, negative = inhibition is -0.919%.

As for `CC(CCc1ccccc1)NC(=O)c1ccc(Br)o1` (stereo unspecified), the max response, negative = inhibition is -10.2%.

On to `Cc1cc(C(=O)NC2CCN(Cc3ccccc3)CC2)n[nH]1`, for which the max response, negative = inhibition was -81.2% (active).

Take `COc1ccccc1NC(=O)CN1CCN(S(=O)(=O)c2ccc(Br)cc2)CC1`: the max response, negative = inhibition is -9.35%.

Regarding `O=C(Nc1cc(S(=O)(=O)Nc2ccc(Cl)cc2)ccc1O)c1ccc(F)cc1F`, the max response, negative = inhibition was -59.6% (active).

`O=C(CSc1nc2cccc(F)c2c(=O)n1-c1ccccc1)Nc1ccc2c(c1)CCC2`: the max response, negative = inhibition was -3.93%.

Take `O=c1[nH][nH]c(C(F)(F)F)c1C=NCc1ccccc1Cl`: the max response, negative = inhibition is -70.6% (active).

Consider `O=C(Nc1ccc(F)cc1)c1ccc(S(=O)(=O)NCc2cccnc2)cc1`, for which the max response, negative = inhibition is 8.92%.

Regarding `COc1cccc(CC2(CO)CCCN(Cc3ccc(OC(F)F)cc3)C2)c1` (stereo unspecified), the max response, negative = inhibition was 8.8%.

In the case of `COc1ccc(S(=O)(=O)N2CCCCC2)cc1C(=O)NC1CCS(=O)(=O)C1` (stereo unspecified), the max response, negative = inhibition was 22%.

As for `CCS(=O)(=O)c1ccc(O)c(NC(=O)COc2ccc(Cl)cc2)c1`, the max response, negative = inhibition was 0.528%.

Turning to `CCCc1c(C)nc2scc(-c3ccc(Cl)cc3)n2c1=O`, the max response, negative = inhibition was 3.72%.

On to `NC(=O)c1ccc(CN2CCC(Cc3ccccc3)CC2)cc1`, for which the max response, negative = inhibition is -23.1%.

As to `O=C(CCCC(=O)N1CCN(c2cccc(Cl)c2)CC1)c1ccccc1`, the max response, negative = inhibition was 11.7%.

For `COC(=O)CN1C(=O)C(O)=C(C(C)=O)C1c1ccc([N+](=O)[O-])cc1` (stereo unspecified), the max response, negative = inhibition was -23.2%.

Consider `Cc1cc(OCCN2CCCC2)cc(C(C)C)c1`, for which the max response, negative = inhibition is -86% (active).

For `O=C(N[C@H]1CC[C@H](CC(=O)N2CCCCC2)O[C@@H]1CO)c1cccc(F)c1`, the max response, negative = inhibition was 1.98%.

In the case of `CCc1nnc(NC(=O)c2ccco2)s1`, the max response, negative = inhibition was -7.74%.

On to `Nc1cccc(-c2cncc(N3CCN(Cc4ccccn4)CC3)n2)c1`, for which the max response, negative = inhibition is -4.86%.

Turning to `Cc1cc(-n2nc(C)cc2C)n2ncc(-c3ccccc3)c2n1`, the max response, negative = inhibition is 17.7%.

In the case of `O=[N+]([O-])c1ccccc1OCCCCN1CCCCC1`, the max response, negative = inhibition is -89.3% (active).

Regarding `CC(=O)N1CCN(CC(C)(C)NS(=O)(=O)c2ccc(C)cc2)CC1`, the max response, negative = inhibition was 0.902%.

Regarding `O=C(Nc1cccc(Cc2ccccc2)c1)Nc1ccc2nc([C@@H]3O[C@H](CO)[C@@H](O)[C@H](O)[C@H]3O)[nH]c2c1`, the max response, negative = inhibition is 32.8%.

Regarding `CSc1ncnc2c1ncn2CCCNCC(C)c1ccccc1` (stereo unspecified), the max response, negative = inhibition is 1.7%.

As for `Cc1ccc(OCCCC(=O)N2CCOCC2)c(C)c1`, the max response, negative = inhibition is 4.43%.

Take `CCOC(=O)C1(C)CCCN(C(=O)c2ccc(N(C)C)cc2)C1` (stereo unspecified): the max response, negative = inhibition was 3.97%.

Regarding `CC(=O)Nc1cc(-c2ccccc2F)cn2c(-c3cccc(C(F)(F)F)c3)cnc12`, the max response, negative = inhibition was -2.07%.

In the case of `CSc1ncccc1C(=O)N1CCCC(Nc2ccc(F)c(F)c2)C1` (stereo unspecified), the max response, negative = inhibition was 1.51%.

Take `CN(C)CCCOc1ccc(-c2ccc3nccn3c2)cn1`: the max response, negative = inhibition is 1.66%.

Regarding `O=C1[C@H]2[C@@H](c3ccc(F)cc3)N3C(=O)N(c4ccc(C(F)(F)F)cc4)C(=O)[C@@]3(Cc3ccccc3)[C@H]2C(=O)N1C1CCCCC1`, the max response, negative = inhibition was -13.4%.

On to `Cc1ccc(C(=O)NC2CCN(C(=O)N3CCOCC3)CC2)cc1`, for which the max response, negative = inhibition was 11.7%.

As to `CCNC(=O)N1CCCC(C(=O)c2ccc(-c3ccccc3)cc2)C1` (stereo unspecified), the max response, negative = inhibition is 10.6%.

Regarding `O=C(CSc1nnnn1-c1ccccc1)NCc1ccco1`, the max response, negative = inhibition was -1.61%.

With `CN(Cc1ccccc1F)C(=O)C(Cc1ccccc1)NC(=O)c1ccccc1` (stereo unspecified), the max response, negative = inhibition was 41.6%.

For the compound `COc1ccccc1/C=C/C=N/NC(=O)CN1CCN(Cc2ccccc2)CC1`, the max response, negative = inhibition is -17.6%.

As to `O=S1(=O)CC(N2CCN(Cc3ccccc3F)CC2)CN1Cc1cn(Cc2cccc(C(F)(F)F)c2)nn1` (stereo unspecified), the max response, negative = inhibition is 1.97%.

With `COc1ccc(OC)c(NC(=O)CC(Cc2ccccc2OC)C(=O)O)c1` (stereo unspecified), the max response, negative = inhibition is 2.31%.

Turning to `C#CCN(C[C@@H]1[C@@H](OC(=O)NC2CC2)[C@@H](OC(=O)NC2CC2)Cn2c(=O)ccc(=O)n21)S(=O)(=O)c1ccc(C)cc1`, the max response, negative = inhibition is 13.1%.

As for `Cc1cccc(CN2CCN(C3CN(Cc4ccccc4)S(=O)(=O)C3)CC2)c1` (stereo unspecified), the max response, negative = inhibition was -8.28%.

As to `CC(C)(C)S(=O)N1Cc2cc(C(=O)NCCCN3CCOCC3)nc(-c3cccc(-c4cc5ccccc5o4)c3)c2[C@H]1CCO` (stereo partly specified), the max response, negative = inhibition is 9.3%.

Turning to `O=C(Nc1ccc(Cl)cc1)c1csc([C@@H]2O[C@H](CO)[C@H](O)[C@H](O)[C@H]2O)n1`, the max response, negative = inhibition is -15.5%.

As to `CC(C)C[C@H]1CNC(=S)N1C[C@H]1CCCN1C[C@H](Cc1ccc(O)cc1)N1C[C@H](Cc2ccc(O)cc2)N(CC2CCCCC2)C1=S`, the max response, negative = inhibition is 4.99%.

For the compound `CCOC(=O)[C@]12CCCC=C1N(Cc1ccc(Cl)cc1Cl)C(=O)[C@H](CC(=O)N1CCCCC1)C2`, the max response, negative = inhibition was -25.8%.

As for `Cc1ccc2c(c1)C1CN(C)CCC1N2C(=S)Nc1ccc(Cl)cc1Cl` (stereo unspecified), the max response, negative = inhibition was -8.46%.

As to `CC1CCN(c2ccc([N+](=O)[O-])cc2C(N)=O)CC1`, the max response, negative = inhibition was 10.9%.

`COc1cc(C(CCN2CCN(c3ccccc3)CC2)c2c(OC)cc(OC)c3ccc(=O)oc23)cc(OC)c1OC` (stereo unspecified): the max response, negative = inhibition was -84.7% (active).

Consider `COc1ccc(-c2ccc(C(=O)NC(C)C)c3occc23)c(C)c1`, for which the max response, negative = inhibition was 19.9%.

The values are drawn from PubChem BioAssay AID652054 (National Center for Advancing Translational Sciences (NCATS), 2013).
